Consider ten compounds from PubChem BioAssay (NCI).

A short description of test [1]: NCI Yeast Anticancer Drug Screen. Data for the rad50 strain (AID 155).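 Also: 0% = growth of vehicle-only cultures of the same strain.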 The following applies: S. cerevisiae rad50 strain growth inhibition, hits give high values. The method in brief: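 Genetically altered yeast (DNA repair pathway); compound treatment; growth inhibition vs vehicle ctrl.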
Test [2] in a line: NCI Yeast Anticancer Drug Screen. Data for the mec2-1 strain (AID 157). The settings on record: S. cerevisiae mec2-1 strain, hits give high values. The method in brief: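 Readout is yeast growth inhibition, normalised to vehicle-treated controls, in the mec2-1 strain exposed to compound.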
Test [3] is described as follows: NCI Yeast Anticancer Drug Screen. Data for the sgs1 mgt1 strain (AID 161).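 Also: 0% = growth of cultures given vehicle only.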 The settings on record: S. cerevisiae sgs1 mgt1 strain, hits give high values. The method in brief:
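Compounds are added to genetically altered yeast, and growth is compared with cultures given vehicle alone to give percent inhibition.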

The nature of test [4]: NCI Yeast Anticancer Drug Screen. Data for the bub3 strain (AID 167). The settings on record: S. cerevisiae bub3 mutant strain, hits give high values. The method in brief: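 Yeast carrying a defined mutation is treated with each compound, and growth is compared with that of vehicle-exposed cells to give inhibition.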
Test [5] in a line: NCI Yeast Anticancer Drug Screen. Data for the mlh1 rad18 strain (AID 175). The following applies: S. cerevisiae mlh1 rad18 strain growth inhibition, hits give high values. The method in brief:
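Test agents were incubated with a yeast strain of defined genotype (DNA damage repair defect). Inhibition of growth was derived by comparison with vehicle-exposed cultures.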

The nature of test [6]: NCI Yeast Anticancer Drug Screen. Data for the cln2 rad14 strain (AID 165).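 Also: 0% = growth equal to vehicle treated cultures.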 The settings on record: S. cerevisiae cln2 rad14 strain, hits give high values. The method in brief:
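Relative to vehicle controls, growth inhibition of compound-treated cln2 rad14 yeast was recorded.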

[7] abbreviates: at 5.0 µM (retest, dose inferred, filed as 0.5).
[8] abbreviates: at 50.0 µM (retest, dose inferred, filed as 5.0).

Compounds without any hit were thinned out: in the full panel of roughly 79,000, 15% have a hit. A number with no mark means an inactive call. Calls of active or inactive are those of the source. Rule as the data show it: active = growth inhibition above about 70%; inactive = the rest.

Regarding `CCOC(=O)C1CC2(CCC1N)c1ccccc1-c1ccccc12` (configuration not stated), the growth inhibition in test [1] (setting [7]) is 3%; in test [1] (setting [8]), 28%; in test [1] (at 50.0 µM) it was 28.6%; in test [2] (setting [7]), -5%; in test [2] (setting [8]), 8%; in test [2] (at 50.0 µM) it was 47.5%. Also, the growth inhibition in test [3] (setting [7]) is -2%; in test [3] (setting [8]) it was 27%; in test [3] (at 50.0 µM), 44.5%; in test [4] (setting [7]), -5%; in test [4] (setting [8]), 23%; in test [4] (at 50.0 µM), 90.7% (active). The growth inhibition in test [5] (setting [7]) was 1%; in test [5] (setting [8]), 81% (active); in test [5] (at 50.0 µM), 37.5%.

Turning to `Clc1ccc2nc3ccccc3nc2c1`, the growth inhibition in test [1] (setting [7]) is -31%; in test [1] (setting [8]), 96% (active); in test [1] (at 50.0 µM), 94.7% (active); in test [2] (setting [7]), 26%; in test [2] (setting [8]), 67%; in test [2] (at 50.0 µM) it was 86.8% (active). Also, the growth inhibition is -5% in test [3] (setting [7]); 81% (active) in test [3] (setting [8]); 79.6% (active) in test [3] (at 50.0 µM); -9% in test [6] (setting [7]); 79% (active) in test [6] (setting [8]); 80.7% (active) in test [6] (at 50.0 µM). Also, the growth inhibition was -4% in test [5] (setting [7]), 94% (active) in test [5] (setting [8]) and 93.8% (active) in test [5] (at 50.0 µM).

With `CC(C)(C)c1cc(C(P(=O)(c2ccccc2)c2ccccc2)P(=O)(c2ccccc2)c2ccccc2)cc(C(C)(C)C)c1O`, the growth inhibition in test [1] (setting [7]) was 3%; in test [1] (setting [8]) it was 96% (active); in test [1] (at 50.0 µM) it was 97.9% (active); in test [2] (setting [7]), -5%; in test [2] (setting [8]), 92% (active); in test [2] (at 50.0 µM) it was 93.7% (active). Further, the growth inhibition in test [3] (setting [7]) is -8%; in test [3] (setting [8]), 97% (active); in test [3] (at 50.0 µM) it was 98.1% (active); in test [6] (setting [7]), 2%; in test [6] (setting [8]), 88% (active); in test [6] (at 50.0 µM) it was 94.7% (active). The growth inhibition was -4% in test [4] (setting [7]); 93% (active) in test [4] (setting [8]); 96.3% (active) in test [4] (at 50.0 µM); -3% in test [5] (setting [7]); 92% (active) in test [5] (setting [8]); 96.7% (active) in test [5] (at 50.0 µM).

With `NCCNCCNCc1c2ccccc2c(CNCCNCCN)c2ccccc12`, the growth inhibition was 13% in test [1] (setting [7]); 13% in test [1] (setting [8]); 36.2% in test [1] (at 50.0 µM); -3% in test [2] (setting [7]); -3% in test [2] (setting [8]); 90.9% (active) in test [2] (at 50.0 µM). The growth inhibition in test [3] (setting [7]) is 0%; in test [3] (setting [8]) it was 0%; in test [3] (at 50.0 µM), 90.9% (active); in test [6] (setting [7]), 5%; in test [6] (setting [8]), 5%; in test [6] (at 50.0 µM) it was 89.7% (active). The growth inhibition is 7% in test [4] (setting [7]); 7% in test [4] (setting [8]); 43.8% in test [4] (at 50.0 µM); 17% in test [5] (setting [7]); 17% in test [5] (setting [8]); 90.8% (active) in test [5] (at 50.0 µM).

For the compound `COc1ccccc1NC(=O)O/N=C(/Cl)C(C)C`, the growth inhibition in test [1] (setting [7]) was 1%; in test [1] (setting [8]), 70% (active); in test [1] (at 50.0 µM) it was -4.65%; in test [2] (setting [7]), 3%; in test [2] (setting [8]) it was 70% (active); in test [2] (at 50.0 µM) it was 52%. Besides, the growth inhibition in test [3] (setting [7]) is -32%; in test [3] (setting [8]) it was 71% (active); in test [3] (at 50.0 µM) it was 37.6%; in test [4] (setting [7]), -26%; in test [4] (setting [8]) it was 95% (active); in test [4] (at 50.0 µM), 80.5% (active). Further, the growth inhibition is -24% in test [5] (setting [7]), 41% in test [5] (setting [8]) and 41.1% in test [5] (at 50.0 µM).

`CCCCCCCCCCCCCCCC[n+]1ccc(/C=C/c2ccccc2)cc1`: the growth inhibition in test [1] (setting [7]) was 75% (active); in test [1] (setting [8]), 95% (active); in test [1] (at 50.0 µM), 98.4% (active); in test [2] (setting [7]), 100% (active); in test [2] (setting [8]) it was 96% (active); in test [2] (at 50.0 µM), 98.8% (active). In addition, the growth inhibition in test [3] (setting [7]) was 99% (active); in test [3] (setting [8]), 98% (active); in test [3] (at 50.0 µM), 98.5% (active); in test [6] (setting [7]), 46%; in test [6] (setting [8]), 94% (active); in test [6] (at 50.0 µM), 97.8% (active). In addition, the results for the growth inhibition in test [5] (setting [7]), in test [5] (setting [8]) and in test [5] (at 50.0 µM) were 99% (active), 98% (active) and 97.7% (active), respectively.

As for `O=NNc1ncccc1OCc1ccccc1`, the growth inhibition in test [1] (setting [7]) is 9%; in test [1] (setting [8]), 6%; in test [1] (at 50.0 µM), 56.9%; in test [2] (setting [7]), 6%; in test [2] (setting [8]), 6%; in test [2] (at 50.0 µM), 25.6%. Also, the growth inhibition in test [3] (setting [7]) was 9%; in test [3] (setting [8]) it was 14%; in test [3] (at 50.0 µM) it was 0.75%; in test [6] (setting [7]), 7%; in test [6] (setting [8]) it was 9%; in test [6] (at 50.0 µM) it was 3.2%. Besides, the growth inhibition is 10% in test [4] (setting [7]); 13% in test [4] (setting [8]); -2.9% in test [4] (at 50.0 µM); 9% in test [5] (setting [7]); 15% in test [5] (setting [8]); 17.8% in test [5] (at 50.0 µM).

Regarding `COc1ccc(OC(=O)c2ccccc2)c2c1C(=O)C=CC2=O`, the growth inhibition in test [1] (setting [7]) was 5%; in test [1] (setting [8]), 38%; in test [1] (at 50.0 µM) it was 92.7% (active); in test [2] (setting [7]), 10%; in test [2] (setting [8]) it was 38%; in test [2] (at 50.0 µM), 84.2% (active). Also, the growth inhibition in test [3] (setting [7]) was -38%; in test [3] (setting [8]), 21%; in test [3] (at 50.0 µM), 90.2% (active); in test [6] (setting [7]), 0%; in test [6] (setting [8]) it was 18%; in test [6] (at 50.0 µM), 51.5%. Also, the growth inhibition in test [5] (setting [7]) is 9%; in test [5] (setting [8]), 24%; in test [5] (at 50.0 µM), 67.8%.

Take `Oc1ccc(N=Nc2ccccc2)cc1`: the growth inhibition in test [1] (setting [7]) is 13%; in test [1] (setting [8]) it was 97% (active); in test [1] (at 50.0 µM), 98.5% (active); in test [2] (setting [7]), 5%; in test [2] (setting [8]), 99% (active); in test [2] (at 50.0 µM) it was 99.5% (active). Further, the growth inhibition is -6% in test [3] (setting [7]); 64% in test [3] (setting [8]); 99.3% (active) in test [3] (at 50.0 µM); -1% in test [6] (setting [7]); 98% (active) in test [6] (setting [8]); 98.1% (active) in test [6] (at 50.0 µM). Also, the growth inhibition in test [4] (setting [7]) was 4%; in test [4] (setting [8]), 98% (active); in test [4] (at 50.0 µM) it was 98.8% (active); in test [5] (setting [7]), 9%; in test [5] (setting [8]), 98% (active); in test [5] (at 50.0 µM), 99.2% (active).

In the case of `O=C(O)CCn1c2ccccc2c2ccccc21`, the growth inhibition in test [1] (setting [7]) is 6%; in test [1] (setting [8]), 45%; in test [1] (at 50.0 µM), 24.6%; in test [2] (setting [7]) it was -13%; in test [2] (setting [8]) it was 52%; in test [2] (at 50.0 µM), 36.4%. The growth inhibition was -1% in test [3] (setting [7]); 68% in test [3] (setting [8]); 40.5% in test [3] (at 50.0 µM); -10% in test [6] (setting [7]); 42% in test [6] (setting [8]); 15.1% in test [6] (at 50.0 µM). Also, the results for the growth inhibition in test [5] (setting [7]), in test [5] (setting [8]) and in test [5] (at 50.0 µM) were -4%, 49% and 66%, respectively.
